Screening data: PubChem BioAssay, several laboratories
Only some compounds are listed: those with a hit (about 4.2% of all), similar ones and a draw of the others.
NALP1 inh: inhibitors of NALP1 inflammasome in yeast; inhibition, % at 10 µM; 280,000 tested, 0.61% active; S. cerevisiae NALP1/ASC/caspase-1 growth, X-gal OD620, 72 h; in the data active = inhibition mostly above about 24%, no sharp cut-off; inactive = mostly below about 32%
NALP3 yeast inh: NALP3 inhibition in yeast | AID 2825 | Yeast reconstituted NLRP3/ASC/caspase-1, beta-gal luminescence, 24 h | inhibition, % at 10 µM | 330,000 tested, 0.39% active;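 active = inhibition of 50% or more; inactive = inhibition below 50%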;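 also: plate controls were induced DMSO wells for no effect and uninduced yeast grown without galactose for full effect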
TIM10 inh: inhibits growth of TIM10 yeast strain. S. cerevisiae TIM10 strain growth, BacTiter-Glo luminescence, 24 h. inhibition, % at 10 µM. 330,000 tested, 1.4% active. AID 463195;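 active = inhibition of 40% or more at the single tested concentration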;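 also: wild-type TIM10 isogenic control strain grown at permissive 25 °C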
tim23-1 inh: inhibits growth of tim23-1 mutant yeast; inhibition, % at 20 µM; AID 463212; 330,000 tested, 1.3% active; S. cerevisiae tim23-1 growth, BacTiter-Glo luminescence, 24 h;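 active = growth inhibition of the mutant yeast at or above 50%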;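 also: temperature-sensitive mutant grown at 25 °C; plate controls were DMSO-treated mutant yeast for no effect and medium wells lacking yeast for full effect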
V-ATPase pH: regulators of yeast V-ATPase proton transport; S. cerevisiae, pHLuorin cytosolic pH fluorescence; response, % at 10 µM; 350,000 tested, 0.37% active; in the data active = response mostly above about 7.3%, no sharp cut-off; inactive = mostly below about 5.4%; also: actives read high
tim10-1 inh: inhibits growth of tim10-1 mutant yeast | S. cerevisiae tim10-1 ts strain growth, BacTiter-Glo, 24 h | inhibition, % at 20 µM | 330,000 tested, 2.2% active;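 active = inhibition of at least 40%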;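 also: mutant grown at 25 °C; 0% = DMSO wells with yeast and 100% = wells holding no yeast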
tim23-1 conf: tim23-1 yeast growth inhibition, confirmed; shares compounds with tim23-1 inh; S. cerevisiae tim23-1 growth, BacTiter-Glo luminescence, 24 h; inhibition, % at 20 µM; 4,400 tested, 83% active; AID 463218;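 active = inhibition above about 39% in either of two replicate wells at 20 µM, limit read from the data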;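 also: temperature-sensitive tim23-1 mutant grown at 25 °C; 0% = DMSO wells with yeast and 100% = medium wells without yeast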
* = called active by the depositor.

What do the screens show for `COc1cc(OC)cc(C(=O)N[C@H](C(=O)Nc2ccc(NC(C)=O)cc2)C(C)C)c1`?
NALP1 inh: 11.3; NALP3 yeast inh: 2.2; TIM10 inh: 4.0; tim23-1 inh: 12.2; V-ATPase pH: 1.1; tim10-1 inh: 3.6

Results for CC(C(=O)NCCN1CCOCC1)(c1ccccc1)c1ccccc1 ?
NALP1 inh: -7.1; NALP3 yeast inh: 5.9; TIM10 inh: -18.0; tim23-1 inh: -20.5; V-ATPase pH: -1.6; tim10-1 inh: -6.0

Results for CCOC(=O)CNc1c(-c2ccc(OC)cc2)nc2ccc(Cl)cn12 ?
NALP1 inh: -1.0; NALP3 yeast inh: 31.2; TIM10 inh: 24.3; tim23-1 inh: 52.7*; V-ATPase pH: -2.9; tim10-1 inh: 13.4; tim23-1 conf: 47.7*

How did CC(C)c1ccc2nc(NC(=O)C3CC3)sc2c1 do in these assays?
NALP1 inh: 20.9; NALP3 yeast inh: -21.3; TIM10 inh: 36.7; tim23-1 inh: 51.2*; V-ATPase pH: -3.5; tim10-1 inh: 26.4; tim23-1 conf: 52.4*

How did COc1cccc(Nc2nc3ccc(OC)cc3s2)c1 do in these assays?
NALP1 inh: 18.2; NALP3 yeast inh: 25.6; TIM10 inh: 37.1; tim23-1 inh: 61.2*; V-ATPase pH: 0.7; tim10-1 inh: 18.1; tim23-1 conf: 57.2*

What do the screens show for `O=C1OC(/C=C/c2ccccc2)=NC/1=C/C=C/c1ccccc1`?
NALP1 inh: -0.5; NALP3 yeast inh: 15.0; TIM10 inh: 28.7; tim23-1 inh: 28.8; V-ATPase pH: -0.1; tim10-1 inh: 14.9

Results for CSc1ccccc1OCc1cc(C(=O)N2CCSCC2)no1 ?
NALP1 inh: 10.1; NALP3 yeast inh: 20.5; TIM10 inh: 8.5; tim23-1 inh: 17.2; V-ATPase pH: -2.0; tim10-1 inh: 14.5

Results for Cc1cc(C(=O)Nc2ccc(Cl)cc2)c(C)n1-c1ccccc1 ?
NALP1 inh: 14.9; NALP3 yeast inh: 10.2; TIM10 inh: 35.6; tim23-1 inh: 55.7*; V-ATPase pH: -2.3; tim10-1 inh: 38.5; tim23-1 conf: 54.1*

Results for NS(=O)(=O)c1ccc(N2N=C(c3ccccc3)CC2c2cccc(Cl)c2)cc1 (configuration not stated) ?
TIM10 inh: 17.1; tim23-1 inh: 52.6*; V-ATPase pH: 1.2; tim10-1 inh: 24.1; tim23-1 conf: 31.2

How did CC(C)Oc1cc(O)c2c(=O)c(-c3ccc(O)cc3)coc2c1 do in these assays?
NALP1 inh: 34.1; NALP3 yeast inh: 14.5; TIM10 inh: 22.0; tim23-1 inh: 56.9*; V-ATPase pH: -3.6; tim10-1 inh: 37.0; tim23-1 conf: 61.3*

How did CCNC(=O)COC(=O)/C=C/c1cccs1 do in these assays?
NALP1 inh: -4.7; NALP3 yeast inh: -22.1; TIM10 inh: -0.9; tim23-1 inh: -3.2; V-ATPase pH: 1.7; tim10-1 inh: 0.9

Results for O=C(N/N=C/C(Cl)=C/c1ccccc1)c1ccncc1 ?
NALP1 inh: 1.5; NALP3 yeast inh: 9.7; TIM10 inh: 8.6; tim23-1 inh: 2.1; V-ATPase pH: 1.4; tim10-1 inh: -14.3

Results for CC(=O)Nc1nnc(-c2ccccn2)o1 ?
NALP1 inh: 10.7; NALP3 yeast inh: -7.2; TIM10 inh: -26.6; tim23-1 inh: -10.2; V-ATPase pH: -0.5; tim10-1 inh: -4.6

How did Cc1nn(C)c(C)c1NC(=S)Nc1ccc(S(=O)(=O)Nc2ncccn2)cc1 do in these assays?
NALP1 inh: 6.6; NALP3 yeast inh: -4.4; TIM10 inh: 12.7; tim23-1 inh: -2.1; V-ATPase pH: 1.6; tim10-1 inh: -9.7

What do the screens show for `Oc1ccc(-c2csc(-c3c[nH]c4ccccc34)n2)c(O)c1`?
NALP1 inh: 10.1; NALP3 yeast inh: 21.9; TIM10 inh: -15.1; tim23-1 inh: 35.5; V-ATPase pH: -1.4; tim10-1 inh: -21.5

Results for C/C(=N\O)c1c(C)c2ccccc2n1C ?
NALP1 inh: 2.5; NALP3 yeast inh: 15.8; TIM10 inh: -1.3; tim23-1 inh: 21.3; V-ATPase pH: 2.9; tim10-1 inh: 6.0

What do the screens show for `COc1cc(OC)cc(C(=O)NC(c2ccccc2)c2ccccc2)c1`?
NALP1 inh: 10.8; NALP3 yeast inh: 6.7; TIM10 inh: -2.4; tim23-1 inh: 7.9; V-ATPase pH: -1.7; tim10-1 inh: 9.3

What do the screens show for `CCCC(=O)NC(c1ccccc1)c1ccc2cccnc2c1O` (configuration not stated)?
NALP1 inh: 18.0; NALP3 yeast inh: 11.5; TIM10 inh: -7.9; tim23-1 inh: 58.1*; V-ATPase pH: -1.1; tim10-1 inh: 25.8; tim23-1 conf: 60.2*

Results for c1ccc(-n2nc3c(ccc4cnnc43)[nH]2)cc1 ?
NALP1 inh: 4.2; NALP3 yeast inh: 14.5; TIM10 inh: 21.5; tim23-1 inh: 53.4*; V-ATPase pH: -4.6; tim10-1 inh: 24.3; tim23-1 conf: 50.3*

Results for O=C(COC(=O)COc1ccc(Cl)cc1)NCCNC(=O)COC(=O)COc1ccc(Cl)cc1 ?
NALP3 yeast inh: 2.4; TIM10 inh: -1.3; tim23-1 inh: 92.9*; V-ATPase pH: -1.6; tim10-1 inh: -13.7; tim23-1 conf: 2.9

Results for COCc1c(C(=O)OCC(=O)c2c(N)n(CC(C)C)c(=O)n(C)c2=O)oc2ccccc12 ?
NALP1 inh: 3.1; NALP3 yeast inh: 6.7; TIM10 inh: 15.8; tim23-1 inh: 28.1; V-ATPase pH: 6.2; tim10-1 inh: 22.6

Results for O=C(Nc1ccc2oc(-c3ccccc3)nc2c1)c1ccncc1 ?
NALP1 inh: -6.5; NALP3 yeast inh: 26.8; TIM10 inh: 17.7; tim23-1 inh: 65.0*; V-ATPase pH: -2.2; tim10-1 inh: -9.5; tim23-1 conf: 67.0*

Results for COc1ccc(/C(N)=N/OC(=O)c2c(-c3ccccc3Cl)noc2C)cc1OC ?
NALP1 inh: 6.6; NALP3 yeast inh: 8.0; TIM10 inh: 15.8; tim23-1 inh: 4.1; V-ATPase pH: 2.2; tim10-1 inh: 22.5

Results for N#C/C(=C\c1cccs1)C(=O)c1ccccc1Cl ?
NALP1 inh: 2.9; NALP3 yeast inh: 7.8; TIM10 inh: 18.9; tim23-1 inh: 62.0*; V-ATPase pH: 10.9; tim10-1 inh: 16.4; tim23-1 conf: 56.6*

What do the screens show for `Oc1ccc(/C=N/Nc2cccc(Cl)n2)c(O)c1`?
NALP1 inh: -11.1; NALP3 yeast inh: 37.8; TIM10 inh: 4.2; tim23-1 inh: 56.0*; V-ATPase pH: -3.8; tim10-1 inh: -48.6; tim23-1 conf: 44.0*

Results for O=C(OCC#CCSc1nnc(-c2ccccc2)o1)c1cc2ccccc2o1 ?
NALP1 inh: 6.3; NALP3 yeast inh: 14.2; TIM10 inh: 11.5; tim23-1 inh: 9.1; V-ATPase pH: 1.7; tim10-1 inh: 22.1

How did COc1ccc(S(=O)(=O)NCc2cccnc2)cc1 do in these assays?
NALP1 inh: 11.3; NALP3 yeast inh: 19.9; TIM10 inh: 0.0; tim23-1 inh: 12.5; V-ATPase pH: -4.2; tim10-1 inh: 6.9
